# Measured values: publication PMC7862700, “An all-to-all approach to the identification of sequence-specific readers for epigenetic DNA modifications on cytosine”
# How the values were obtained:
# Assay in all cases: DAPPL (digital affinity profiling via proximity ligation, sequencing); 10 mM Tris-HCl pH 7.5, 50 mM NaCl, 1 mM DTT, 4% glycerol, room temperature, 30 min; GST-TFs on glutathione beads, 16-mer random dsDNA library, 0.1% formaldehyde crosslink after washing; high values mean tight binding
# [1] = target: T1, FLI1 (Homo sapiens, UniProt Q01543 1-452); details: protein: recombinant; tags: N-terminal GST; dsDNA, one strand shown
# T1 sequence: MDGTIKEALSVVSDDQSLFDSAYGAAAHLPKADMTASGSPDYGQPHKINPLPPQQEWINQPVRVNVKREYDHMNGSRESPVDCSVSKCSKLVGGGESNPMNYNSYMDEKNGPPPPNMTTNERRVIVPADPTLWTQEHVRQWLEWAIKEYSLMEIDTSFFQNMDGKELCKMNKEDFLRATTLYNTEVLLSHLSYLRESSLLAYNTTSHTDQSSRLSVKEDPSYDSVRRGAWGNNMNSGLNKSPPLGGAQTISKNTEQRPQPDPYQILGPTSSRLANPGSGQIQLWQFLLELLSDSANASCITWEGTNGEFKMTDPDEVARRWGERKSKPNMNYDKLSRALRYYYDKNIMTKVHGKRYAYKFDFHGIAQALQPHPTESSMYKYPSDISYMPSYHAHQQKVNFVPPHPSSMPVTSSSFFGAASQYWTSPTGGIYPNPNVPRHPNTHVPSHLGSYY
# How it was run: (§1)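 In yeast, human transcription factors were expressed with a GST fusion, then pulled down on glutathione beads and given DNA barcodes. Pooled with a tag-only sample, they were exposed to 200 nmole of a 16-mer random double-stranded DNA library (Tris/NaCl/DTT/glycerol buffer, room temperature, 30 min), washed, crosslinked with 0.1% formaldehyde, proximity-ligated using BsaI/T4 ligase for 1 h at 37 °C, PCR-amplified and read on an Illumina NextSeq500. Each hexamer's frequency of reads for a factor, divided by the matching frequency for the tag-only sample, gives the binding signal.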
# [2] = target: T2, ELK1 (Homo sapiens, UniProt P19419 1-428); details: protein: recombinant; tags: N-terminal GST; dsDNA, one strand shown
# T2 sequence: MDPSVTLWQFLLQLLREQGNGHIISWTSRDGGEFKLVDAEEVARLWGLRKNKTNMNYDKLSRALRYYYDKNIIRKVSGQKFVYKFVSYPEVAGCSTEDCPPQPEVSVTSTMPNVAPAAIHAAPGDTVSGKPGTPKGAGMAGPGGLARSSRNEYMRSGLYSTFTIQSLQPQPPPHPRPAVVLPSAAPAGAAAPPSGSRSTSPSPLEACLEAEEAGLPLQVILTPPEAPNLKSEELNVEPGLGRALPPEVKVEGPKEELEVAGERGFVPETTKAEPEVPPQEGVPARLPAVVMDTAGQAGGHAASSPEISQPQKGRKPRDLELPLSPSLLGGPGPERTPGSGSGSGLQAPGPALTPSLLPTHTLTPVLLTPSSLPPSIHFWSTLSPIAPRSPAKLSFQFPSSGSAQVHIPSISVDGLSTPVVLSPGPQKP
# How it was run: as §1
# [3] = target: T3, GABPA (Homo sapiens, UniProt Q06546 1-454); details: protein: recombinant; tags: N-terminal GST; dsDNA, one strand shown
# T3 sequence: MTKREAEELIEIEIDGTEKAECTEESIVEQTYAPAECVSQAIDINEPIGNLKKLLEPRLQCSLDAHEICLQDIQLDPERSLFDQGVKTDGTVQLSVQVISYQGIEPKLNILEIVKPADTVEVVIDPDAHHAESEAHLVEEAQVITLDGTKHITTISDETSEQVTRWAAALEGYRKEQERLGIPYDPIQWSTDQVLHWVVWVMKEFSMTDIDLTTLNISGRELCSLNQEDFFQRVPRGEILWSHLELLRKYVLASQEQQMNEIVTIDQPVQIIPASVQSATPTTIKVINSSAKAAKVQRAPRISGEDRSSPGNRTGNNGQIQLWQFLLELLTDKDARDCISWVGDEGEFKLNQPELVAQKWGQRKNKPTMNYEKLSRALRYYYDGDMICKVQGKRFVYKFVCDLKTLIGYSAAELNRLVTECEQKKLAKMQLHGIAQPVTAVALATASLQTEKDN
# How it was run: as §1
# [4] = target: T4, ERG (Homo sapiens, UniProt P11308 1-479); details: protein: recombinant; tags: N-terminal GST; dsDNA, one strand shown
# T4 sequence: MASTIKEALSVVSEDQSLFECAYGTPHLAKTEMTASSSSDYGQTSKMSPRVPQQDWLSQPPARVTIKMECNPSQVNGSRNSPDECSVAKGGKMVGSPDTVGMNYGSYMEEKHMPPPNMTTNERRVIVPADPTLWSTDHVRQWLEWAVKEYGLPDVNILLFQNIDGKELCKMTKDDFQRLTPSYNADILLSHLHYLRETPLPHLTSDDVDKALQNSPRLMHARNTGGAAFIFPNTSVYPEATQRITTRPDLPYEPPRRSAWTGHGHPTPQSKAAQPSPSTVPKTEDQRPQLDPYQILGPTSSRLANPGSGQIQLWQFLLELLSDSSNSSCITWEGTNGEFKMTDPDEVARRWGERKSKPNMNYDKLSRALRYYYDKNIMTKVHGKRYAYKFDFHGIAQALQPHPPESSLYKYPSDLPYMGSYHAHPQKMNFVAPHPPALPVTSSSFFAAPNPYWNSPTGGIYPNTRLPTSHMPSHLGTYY
# How it was run: as §1
# [5] = target: ELF1 (Homo sapiens, UniProt P32519 1-619); details: protein: recombinant; tags: N-terminal GST; dsDNA, one strand shown
# How it was run: as §1
# [6] = target: T5, EHF (Homo sapiens, UniProt Q9NZC4 1-300); details: protein: recombinant; tags: N-terminal GST; dsDNA, one strand shown
# T5 sequence: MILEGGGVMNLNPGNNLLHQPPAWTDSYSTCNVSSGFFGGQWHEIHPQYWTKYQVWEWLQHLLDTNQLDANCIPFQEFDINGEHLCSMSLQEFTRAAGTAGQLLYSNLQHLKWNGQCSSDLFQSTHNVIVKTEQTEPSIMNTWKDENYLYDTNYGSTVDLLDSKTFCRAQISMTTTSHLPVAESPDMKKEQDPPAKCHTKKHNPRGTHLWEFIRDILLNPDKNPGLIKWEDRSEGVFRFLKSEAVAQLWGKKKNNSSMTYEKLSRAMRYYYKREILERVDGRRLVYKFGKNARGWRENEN
# How it was run: as §1
# [7] = target: SPI1 (Homo sapiens, UniProt P17947 1-270); details: protein: recombinant; tags: N-terminal GST; dsDNA, one strand shown
# How it was run: as §1
# [8] = target: SPIB (Homo sapiens, UniProt Q01892 1-262); details: protein: recombinant; tags: N-terminal GST; dsDNA, one strand shown
# How it was run: as §1
# [9] = target: T6, ELK3 (Homo sapiens, UniProt P41970 1-407); details: protein: recombinant; tags: N-terminal GST; dsDNA, one strand shown
# T6 sequence: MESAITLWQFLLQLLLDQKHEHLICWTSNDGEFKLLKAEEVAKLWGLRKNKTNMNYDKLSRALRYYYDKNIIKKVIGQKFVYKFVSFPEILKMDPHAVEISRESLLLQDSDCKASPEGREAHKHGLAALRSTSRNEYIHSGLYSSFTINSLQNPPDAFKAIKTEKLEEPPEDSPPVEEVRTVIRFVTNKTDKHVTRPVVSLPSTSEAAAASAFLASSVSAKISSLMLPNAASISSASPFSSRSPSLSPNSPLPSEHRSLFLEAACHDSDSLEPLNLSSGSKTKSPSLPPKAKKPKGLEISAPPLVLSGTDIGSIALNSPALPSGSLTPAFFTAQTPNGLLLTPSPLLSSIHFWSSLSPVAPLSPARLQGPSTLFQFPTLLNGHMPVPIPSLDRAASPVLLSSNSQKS
# How it was run: as §1
# [10] = target: T7, FEV (Homo sapiens, UniProt Q99581 1-238); details: protein: recombinant; tags: N-terminal GST; dsDNA, one strand shown
# T7 sequence: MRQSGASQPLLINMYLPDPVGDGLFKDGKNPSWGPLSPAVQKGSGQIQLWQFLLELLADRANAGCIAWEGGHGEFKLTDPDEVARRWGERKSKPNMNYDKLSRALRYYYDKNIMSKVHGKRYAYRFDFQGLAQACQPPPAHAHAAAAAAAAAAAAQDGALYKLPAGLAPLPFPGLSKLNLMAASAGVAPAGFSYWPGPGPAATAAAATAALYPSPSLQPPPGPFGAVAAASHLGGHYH
# How it was run: as §1
# [11] = target: ETV5 (Homo sapiens, UniProt P41161 1-510); details: protein: recombinant; tags: N-terminal GST; dsDNA, one strand shown
# How it was run: as §1
# [12] = target: HSF1 (Homo sapiens, UniProt Q00613 1-529); details: protein: recombinant; tags: N-terminal GST; chain copies: 3; dsDNA, one strand shown
# How it was run: as §1
# [13] = target: T8, SPIC (Homo sapiens, UniProt Q8N5J4 1-248); details: protein: recombinant; tags: N-terminal GST; dsDNA, one strand shown
# T8 sequence: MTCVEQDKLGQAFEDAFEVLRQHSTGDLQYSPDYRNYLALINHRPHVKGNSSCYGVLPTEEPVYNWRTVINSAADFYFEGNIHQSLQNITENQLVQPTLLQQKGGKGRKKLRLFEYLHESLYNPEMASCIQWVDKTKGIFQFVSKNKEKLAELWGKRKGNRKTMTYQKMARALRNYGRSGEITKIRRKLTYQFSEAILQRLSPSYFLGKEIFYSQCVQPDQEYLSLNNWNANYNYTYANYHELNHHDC
# How it was run: as §1
# [14] = target: ELF4 (Homo sapiens, UniProt Q99607 1-663); details: protein: recombinant; tags: N-terminal GST; dsDNA, one strand shown
# How it was run: as §1
# [15] = target: T9, ELK4 (Homo sapiens, UniProt P28324-2 1-405); details: protein: recombinant; tags: N-terminal GST; dsDNA, one strand shown
# T9 sequence: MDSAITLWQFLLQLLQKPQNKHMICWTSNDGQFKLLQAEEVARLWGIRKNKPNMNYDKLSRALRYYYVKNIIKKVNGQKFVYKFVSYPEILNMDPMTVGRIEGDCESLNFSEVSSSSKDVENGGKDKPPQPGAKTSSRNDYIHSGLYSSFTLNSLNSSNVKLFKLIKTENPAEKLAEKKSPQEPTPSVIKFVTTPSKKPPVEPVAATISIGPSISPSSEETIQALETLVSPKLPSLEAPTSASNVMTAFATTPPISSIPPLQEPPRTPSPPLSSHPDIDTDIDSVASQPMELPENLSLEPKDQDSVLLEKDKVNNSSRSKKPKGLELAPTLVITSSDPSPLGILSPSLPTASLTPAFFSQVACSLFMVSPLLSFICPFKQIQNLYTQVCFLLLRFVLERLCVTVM
# How it was run: as §1
# [16] = target: T10, ETV2 (Homo sapiens, UniProt O00321 1-342); details: protein: recombinant; tags: N-terminal GST; dsDNA, one strand shown
# T10 sequence: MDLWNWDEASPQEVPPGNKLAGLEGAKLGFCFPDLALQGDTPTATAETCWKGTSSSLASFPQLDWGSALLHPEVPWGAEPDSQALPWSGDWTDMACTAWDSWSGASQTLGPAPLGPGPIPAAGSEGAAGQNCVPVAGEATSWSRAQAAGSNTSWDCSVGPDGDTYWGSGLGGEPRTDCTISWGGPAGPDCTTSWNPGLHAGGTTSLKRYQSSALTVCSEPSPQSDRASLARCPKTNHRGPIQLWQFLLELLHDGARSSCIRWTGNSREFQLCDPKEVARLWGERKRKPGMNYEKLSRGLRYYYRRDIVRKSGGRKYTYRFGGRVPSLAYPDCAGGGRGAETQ
# How it was run: as §1
# [17] = target: T11, ELF3 (Homo sapiens, UniProt P78545 1-371); details: protein: recombinant; tags: N-terminal GST; dsDNA, one strand shown
# T11 sequence: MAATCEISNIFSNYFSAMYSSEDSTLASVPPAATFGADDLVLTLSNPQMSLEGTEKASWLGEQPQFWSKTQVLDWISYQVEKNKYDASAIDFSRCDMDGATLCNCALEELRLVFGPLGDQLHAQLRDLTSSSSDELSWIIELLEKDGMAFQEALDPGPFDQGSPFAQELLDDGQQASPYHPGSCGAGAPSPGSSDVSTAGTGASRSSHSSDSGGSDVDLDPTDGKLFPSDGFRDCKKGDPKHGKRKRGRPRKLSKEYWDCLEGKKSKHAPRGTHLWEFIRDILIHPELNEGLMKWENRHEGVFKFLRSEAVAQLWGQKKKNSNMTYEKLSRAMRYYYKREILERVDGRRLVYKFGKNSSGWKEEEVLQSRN
# How it was run: as §1
# [18] = target: CRX (Homo sapiens, UniProt O43186 1-299); details: protein: recombinant; tags: N-terminal GST; dsDNA, one strand shown
# How it was run: as §1
# [19] = target: ETV1 (Homo sapiens, UniProt P50549 1-477); details: protein: recombinant; tags: N-terminal GST; dsDNA, one strand shown
# How it was run: as §1
# Sequence of SPIB (Q01892 whole entry): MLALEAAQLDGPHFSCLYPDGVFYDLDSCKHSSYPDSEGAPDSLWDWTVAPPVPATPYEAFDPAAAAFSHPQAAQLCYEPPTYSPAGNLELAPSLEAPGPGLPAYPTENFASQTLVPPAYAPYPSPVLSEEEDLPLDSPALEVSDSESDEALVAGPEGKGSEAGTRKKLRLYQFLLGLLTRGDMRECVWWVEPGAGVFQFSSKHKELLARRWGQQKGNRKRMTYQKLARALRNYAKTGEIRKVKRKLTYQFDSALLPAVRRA
# Sequence of ETV5 (P41161 whole entry): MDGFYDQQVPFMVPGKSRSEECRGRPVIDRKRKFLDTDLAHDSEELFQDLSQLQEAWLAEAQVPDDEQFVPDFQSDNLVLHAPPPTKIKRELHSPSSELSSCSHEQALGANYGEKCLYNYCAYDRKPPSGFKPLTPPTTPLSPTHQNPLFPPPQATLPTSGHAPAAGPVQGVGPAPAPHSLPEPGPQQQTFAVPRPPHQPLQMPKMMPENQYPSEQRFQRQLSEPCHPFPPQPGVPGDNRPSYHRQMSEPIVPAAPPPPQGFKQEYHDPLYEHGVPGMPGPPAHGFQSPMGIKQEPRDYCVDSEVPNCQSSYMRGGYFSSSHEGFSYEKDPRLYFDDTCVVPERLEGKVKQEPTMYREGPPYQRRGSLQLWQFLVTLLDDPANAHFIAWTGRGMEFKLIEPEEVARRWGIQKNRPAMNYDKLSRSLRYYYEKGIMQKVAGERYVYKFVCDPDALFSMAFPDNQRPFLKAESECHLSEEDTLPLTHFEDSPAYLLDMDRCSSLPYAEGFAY
# Sequence of CRX (O43186 whole entry): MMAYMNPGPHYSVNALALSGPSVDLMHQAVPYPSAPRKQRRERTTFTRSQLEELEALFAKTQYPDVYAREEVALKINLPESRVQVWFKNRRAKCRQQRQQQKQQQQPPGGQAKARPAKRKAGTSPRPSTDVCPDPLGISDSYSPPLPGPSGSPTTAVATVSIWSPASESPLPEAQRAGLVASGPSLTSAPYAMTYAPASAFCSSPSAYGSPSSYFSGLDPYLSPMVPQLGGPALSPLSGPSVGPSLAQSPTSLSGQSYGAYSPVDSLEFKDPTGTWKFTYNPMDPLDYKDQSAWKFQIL
# Sequence of ELF4 (Q99607 whole entry): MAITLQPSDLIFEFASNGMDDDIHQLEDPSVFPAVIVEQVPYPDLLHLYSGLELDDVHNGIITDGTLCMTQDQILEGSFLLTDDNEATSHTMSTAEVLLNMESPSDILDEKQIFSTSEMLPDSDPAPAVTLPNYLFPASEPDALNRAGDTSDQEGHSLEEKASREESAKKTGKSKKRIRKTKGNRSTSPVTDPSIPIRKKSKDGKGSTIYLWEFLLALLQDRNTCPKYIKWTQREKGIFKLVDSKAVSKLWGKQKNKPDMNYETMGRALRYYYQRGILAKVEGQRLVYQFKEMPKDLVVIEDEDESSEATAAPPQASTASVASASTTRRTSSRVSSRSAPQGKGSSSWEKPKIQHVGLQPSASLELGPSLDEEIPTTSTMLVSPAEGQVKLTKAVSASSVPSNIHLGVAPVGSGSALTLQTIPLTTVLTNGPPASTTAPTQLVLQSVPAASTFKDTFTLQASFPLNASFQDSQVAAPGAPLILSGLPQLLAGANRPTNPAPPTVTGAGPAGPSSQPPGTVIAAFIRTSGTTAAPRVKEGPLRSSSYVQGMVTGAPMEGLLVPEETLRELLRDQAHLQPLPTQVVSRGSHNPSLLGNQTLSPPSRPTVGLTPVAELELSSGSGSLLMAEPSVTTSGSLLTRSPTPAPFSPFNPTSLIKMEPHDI
# Sequence of HSF1 (Q00613 whole entry): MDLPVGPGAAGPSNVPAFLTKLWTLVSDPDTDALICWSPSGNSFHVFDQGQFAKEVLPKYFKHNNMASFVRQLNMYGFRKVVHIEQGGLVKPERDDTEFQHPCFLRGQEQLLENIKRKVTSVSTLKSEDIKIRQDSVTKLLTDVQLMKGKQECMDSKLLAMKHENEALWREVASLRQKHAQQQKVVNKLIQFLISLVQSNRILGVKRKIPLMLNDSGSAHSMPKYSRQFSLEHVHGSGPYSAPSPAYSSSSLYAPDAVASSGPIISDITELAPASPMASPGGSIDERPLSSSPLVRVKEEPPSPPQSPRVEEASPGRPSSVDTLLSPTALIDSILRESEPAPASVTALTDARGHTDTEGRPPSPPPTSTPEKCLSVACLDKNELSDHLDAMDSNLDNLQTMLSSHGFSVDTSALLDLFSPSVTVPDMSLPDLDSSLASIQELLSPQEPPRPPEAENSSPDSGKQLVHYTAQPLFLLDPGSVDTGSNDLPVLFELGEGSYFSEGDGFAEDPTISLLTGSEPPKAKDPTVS
# Sequence of ETV1 (P50549 whole entry): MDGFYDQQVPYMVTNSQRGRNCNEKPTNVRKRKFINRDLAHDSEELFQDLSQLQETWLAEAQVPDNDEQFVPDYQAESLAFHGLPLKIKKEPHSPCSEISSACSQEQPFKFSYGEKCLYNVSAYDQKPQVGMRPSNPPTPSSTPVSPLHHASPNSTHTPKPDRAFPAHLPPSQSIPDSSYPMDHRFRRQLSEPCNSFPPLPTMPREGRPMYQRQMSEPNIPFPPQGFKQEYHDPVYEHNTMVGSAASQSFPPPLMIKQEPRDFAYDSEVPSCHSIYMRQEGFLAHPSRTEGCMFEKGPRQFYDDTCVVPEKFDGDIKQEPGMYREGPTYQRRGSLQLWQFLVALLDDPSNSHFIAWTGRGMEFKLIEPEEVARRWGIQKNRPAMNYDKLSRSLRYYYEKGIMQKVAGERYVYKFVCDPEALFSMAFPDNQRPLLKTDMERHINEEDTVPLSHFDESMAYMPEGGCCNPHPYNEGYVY
# Sequence of ELF1 (P32519 whole entry): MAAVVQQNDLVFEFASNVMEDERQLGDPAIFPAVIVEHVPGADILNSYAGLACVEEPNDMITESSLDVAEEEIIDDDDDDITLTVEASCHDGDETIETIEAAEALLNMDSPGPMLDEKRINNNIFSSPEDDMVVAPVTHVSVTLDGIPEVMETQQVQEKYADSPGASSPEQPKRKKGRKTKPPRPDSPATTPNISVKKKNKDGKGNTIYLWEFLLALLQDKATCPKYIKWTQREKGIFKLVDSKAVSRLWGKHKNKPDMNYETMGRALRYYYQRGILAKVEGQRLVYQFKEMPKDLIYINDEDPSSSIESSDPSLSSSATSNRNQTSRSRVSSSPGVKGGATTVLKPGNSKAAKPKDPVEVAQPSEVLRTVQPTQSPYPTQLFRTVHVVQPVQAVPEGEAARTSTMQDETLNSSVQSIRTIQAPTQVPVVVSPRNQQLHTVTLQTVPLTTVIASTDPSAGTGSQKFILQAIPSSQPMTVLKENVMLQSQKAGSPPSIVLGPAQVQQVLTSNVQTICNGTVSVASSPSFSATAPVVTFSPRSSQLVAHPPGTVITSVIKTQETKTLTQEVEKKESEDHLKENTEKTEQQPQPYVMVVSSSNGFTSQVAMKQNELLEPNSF
sequence,measurement,setting,value
TACTTC,binding signal,[1],"3.38 fold enrichment (6-mer frequency, TF over GST control)"
same,binding signal,[2],"3.79 fold enrichment (6-mer frequency, TF over GST control)"
same,binding signal,[3],"3.25 fold enrichment (6-mer frequency, TF over GST control)"
same,binding signal,[4],"3.88 fold enrichment (6-mer frequency, TF over GST control)"
same,binding signal,[5],"3.54 fold enrichment (6-mer frequency, TF over GST control)"
same,binding signal,[6],"3.7 fold enrichment (6-mer frequency, TF over GST control)"
same,binding signal,[7],"4.12 fold enrichment (6-mer frequency, TF over GST control)"
same,binding signal,[8],"3.33 fold enrichment (6-mer frequency, TF over GST control)"
same,binding signal,[9],"4.29 fold enrichment (6-mer frequency, TF over GST control)"
same,binding signal,[10],"4.27 fold enrichment (6-mer frequency, TF over GST control)"
same,binding signal,[11],"3.65 fold enrichment (6-mer frequency, TF over GST control)"
same,binding signal,[12],"1.43 fold enrichment (6-mer frequency, TF over GST control)"
same,binding signal,[13],"3.27 fold enrichment (6-mer frequency, TF over GST control)"
same,binding signal,[14],"3.17 fold enrichment (6-mer frequency, TF over GST control)"
same,binding signal,[15],"3.03 fold enrichment (6-mer frequency, TF over GST control)"
same,binding signal,[16],"3.6 fold enrichment (6-mer frequency, TF over GST control)"
same,binding signal,[17],"3.4 fold enrichment (6-mer frequency, TF over GST control)"
same,binding signal,[18],"1.48 fold enrichment (6-mer frequency, TF over GST control)"
same,binding signal,[19],"3.6 fold enrichment (6-mer frequency, TF over GST control)"
